The values that follow come from PubChem BioAssay (EPA / NIEHS).

Where “and” joins values, the source holds several entries; their conditions need not be identical. Equal values may be shown once. Some structures have more than one record in an assay (separate samples or runs), and their calls can disagree. Calls of active or inactive are those of the source. How the source made its calls: active means hit-call score of the fitted dose curve at least 0.9, where 1 is the maximum; inactive means score below 0.9.

The nature of assay [1]: ATG_CRE_CIS: Attagene CIS-FACTORIAL HepG2 Assay for human cAMP Responsive Element (CRE) binding protein 3 (AID 2282926). Conditions: HepG2 CRE cis-reporter, Attagene multiplexed mRNA; actives raise or lower the signal. The method, boiled down:
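HepG2 cells transiently transfected with cis-element-driven multiple reporter transcription units; CRE reporter mRNA measured 24 h after dosing by RT-PCR, 6-FAM labelling, HpaI digestion and capillary electrophoresis. Bidirectional fit versus DMSO baseline.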

Assay [2] has as its target CCAAT/enhancer-binding protein beta (Homo sapiens) (UniProt P17676). Put plainly: ATG_C_EBP_CIS: Attagene CIS-FACTORIAL HepG2 Assay for human CCAAT/Enhancer Binding Protein (C/EBP) beta (AID 2282927). Conditions: HepG2 Attagene cis-factorial transcription factor reporter; actives raise or lower the signal. The gist of the method: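 Changes in reporter mRNA, rather than exogenous chimeric receptor activity, reflect native C/EBP signalling in transfected HepG2 cells dosed for 24 h; transcripts are detected by RT-PCR and capillary electrophoresis.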

Assay [3] in a line: ATG_CMV_CIS: Attagene CIS-FACTORIAL HepG2 Assay for human CMV (Internal Marker) (AID 2282928).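 Further: endpoint acts as a background internal control marker rather than a target.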 The note with it: HepG2 CMV promoter reporter, transcription factor profiling; actives raise or lower the signal. The method, boiled down:
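After transient transfection of HepG2 with reporter transcription units driven by cis-regulatory promoters, cells receive test chemical for 24 h. Labeled reporter amplicons, digested with HpaI, are sized and quantified by capillary electrophoresis against DMSO.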

Assay [4] in a line: ATG_DR4_LXR_CIS: Attagene CIS-FACTORIAL HepG2 Assay for human Liver X Receptor (LXR), DR4 submotif (AID 2282929). The note with it: HepG2 Attagene DR4 cis-reporter, mRNA transcription; actives raise or lower the signal. The method, boiled down: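 Endogenous factor activity at a DR4 cis-element is read as reporter mRNA in transiently transfected HepG2 cells. Exposure lasts 24 h; transcripts are amplified, fluorescently labelled and sized by capillary electrophoresis, with DMSO as baseline.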

Assay [5] concerns the target Aryl hydrocarbon receptor (Homo sapiens) (UniProt P35869). Put plainly: ATG_Ahr_CIS: Attagene CIS-FACTORIAL HepG2 Assay for human Aryl Hydrocarbon Receptor (Ahr) (AID 2282930). The note with it: HepG2 AhR cis-factorial reporter transcription; actives raise or lower the signal. The gist of the method:
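HepG2, transient MRTU (cis) transfection, 24 h exposure. RNA → cDNA → PCR → 6-FAM primer extension → HpaI 2 h 37 C → CE. Fit: bidirectional, DMSO baseline.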

A short description of assay [6]: ATG_AP_1_CIS: Attagene CIS-FACTORIAL HepG2 Assay for human Activator Protein 1 (AP-1) (AID 2282931). The note with it: HepG2 Attagene cis-factorial AP-1 reporter mRNA; actives raise or lower the signal. The method, boiled down:
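Fluorescence of labelled PCR fragments separated by capillary electrophoresis gives reporter mRNA levels. HepG2 with transfected cis-regulated reporter units, 24 h exposure; DMSO serves as baseline for bidirectional curve fits.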

Assay [7] is described as follows: ATG_AP_2_CIS: Attagene CIS-FACTORIAL HepG2 Assay for human Activator Protein 2 (AP-2) (AID 2282932). The note with it: HepG2 AP-2 cis-reporter, Attagene transcription factor profiling; actives raise or lower the signal. The method, boiled down: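 HepG2, transient MRTU transfection, cis-regulated reporters; 24 h compound exposure; RNA isolated, RT-PCR, 6-FAM labelling, HpaI digest, CE fluorescence. DMSO = negative control/baseline, bidirectional fit.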

A short description of assay [8]: ATG_BRE_CIS: Attagene CIS-FACTORIAL HepG2 Assay for human Bone Morphogenetic Protein (BMP) Response Element (BRE) (AID 2282933). Conditions: HepG2 BMP response element reporter, Attagene transcription factor profiling; actives raise or lower the signal. The method, boiled down: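 After a 24 h chemical treatment, transiently transfected HepG2 cells were lysed for RNA; reporter transcripts were quantified by fluorescent RT-PCR and capillary electrophoresis, normalised to DMSO.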

Assay [9] is described as follows: APR_HepG2_CellLoss_72hr: Apredica 72-hour HepG2 Assay for Cell Loss (AID 2282915). The note with it: high-content imaging. The gist of the method:
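Cell number comes from Hoechst 33342-labelled nuclei, imaged at 20x after 3.7% formaldehyde fixation. Dosing was 0.39–200 uM, ten concentrations in duplicate, 0.5% DMSO final, for 72 h. Bidirectional fit relative to DMSO baseline.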

Assay [10] is described as follows: APR_HepG2_P-H2AX_72hr: Apredica 72-hour HepG2 Assay for H2AX Phosphorylation (AID 2282916).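 Further: phospho-histone H2A.x immunostain intensity per cell marking DNA damage.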 The note with it: imaging, actives raise or lower the signal. The gist of the method:
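HepG2; cpd 0.39–200 uM ×10 conc, duplicates; 0.5% DMSO; 72 hr. Fix 3.7% formaldehyde 30 min RT, 0.5% Triton X-100 10 min. Anti-phospho-H2A.x 1:200 + Hoechst 2 ug/mL, 60 min RT; ArrayScan imaging.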

A short description of assay [11]: APR_HepG2_MitoMembPot_72hr: Apredica 72-hour HepG2 Assay for Mitochondrial Membrane Potential (AID 2282917). Conditions: imaging, actives raise or lower the signal. The method, boiled down: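 Membrane potential read by MitoTracker Red CMXRos (250 nM, 30 min, pre-fixation) fluorescence imaging of HepG2 after 72 hr exposure. Ten concentrations, 0.39–200 uM, duplicate wells, 0.5% DMSO; fitted in both directions against DMSO baseline.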

Assay [12] is described as follows: APR_HepG2_MitoticArrest_72hr: Apredica 72-hour HepG2 Assay for Mitotic Arrest (AID 2282918). The note with it: high-content imaging, actives raise or lower the signal. The gist of the method: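 HepG2 cells treated 72 h at 0.39–200 uM, 0.5% DMSO final; formaldehyde-fixed, stained with Hoechst 33342 and phospho-histone H3 antibody, imaged by high-content fluorescence; bidirectional fit versus DMSO.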

Assay [13] can be described thus: APR_HepG2_MicrotubuleCSK_72hr: Apredica 72-hour HepG2 Assay for Microtubule CSK Stabilty (AID 2282919). Conditions: HepG2 microtubule cytoskeleton, high-content imaging, actives raise or lower the signal. The method, boiled down: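 Read-out is tubulin fluorescence intensity from high-content imaging of HepG2 cells, with nuclei identified by Hoechst 33342. Treatment lasts 72 h at 0.39–200 uM, and curves are fitted bidirectionally against the DMSO negative control.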

A short description of assay [14]: APR_HepG2_P-H2AX_24hr: Apredica 24-hour HepG2 Assay for H2AX Phosphorylation (AID 2282920). The note with it: high-content imaging, actives raise or lower the signal. The gist of the method:
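HepG2 cells dosed 24 h at 0.39–200 uM (10 points, duplicate, 0.5% DMSO final). Formaldehyde-fixed and permeabilized, then immunostained for phospho-H2A.x with Hoechst. Fluorescence quantified by high-content imaging, fitted bidirectionally versus DMSO.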

Assay [15] can be described thus: APR_HepG2_StressKinase_72hr: Apredica 72-hour HepG2 Assay for Stress Kinase (AID 2282921). The note with it: HepG2 stress kinase (phospho-c-Jun) imaging, actives raise or lower the signal. The method, boiled down:
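Dose 0.39–200 uM (10 pts, duplicate), 0.5% DMSO; 72 h; fix 3.7% formaldehyde 30 min RT; Triton permeabilize; anti-phospho-c-Jun/Cy3 + Hoechst 60 min RT; image 20x; fit gain/loss vs DMSO.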

Assay [16] is described as follows: APR_HepG2_StressKinase_24hr: Apredica 24-hour HepG2 Assay for Stress Kinase (AID 2282922). Conditions: HepG2 stress kinase (phospho-c-Jun) imaging, actives raise or lower the signal. The method, boiled down:
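HepG2, 24 hr dosing, 0.39–200 uM in duplicate, 0.5% DMSO; formaldehyde fix (3.7%), 0.5% Triton X-100; anti-phospho-c-Jun + Cy3 secondary, Hoechst counterstain; ArrayScan imaging; bidirectional curve fit vs DMSO baseline.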

Assay [17] can be described thus: APR_HepG2_p53Act_72hr: Apredica 72-hour HepG2 Assay for p53 Activation (AID 2282923).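 Further: average cellular p53 protein immunofluorescence intensity in HepG2 cells.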 The note with it: high-content imaging, actives raise or lower the signal. The gist of the method:
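10-pt conc. 0.39–200 uM, duplicate, 0.5% DMSO; 72 hr exposure; 3.7% formaldehyde fix, 0.5% Triton perm; sheep anti-p53/Cy5 + Hoechst; ArrayScan 20x, 6 images/well; gain/loss fit vs DMSO.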

A short description of assay [18]: APR_HepG2_MitoMass_72hr: Apredica 72-hour HepG2 Assay for Mitochondrial Mass (AID 2282924).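 Further: MitoTracker Red CMXRos stain intensity per cell imaged as mitochondrial mass.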 Conditions: high-content imaging, actives raise or lower the signal. The gist of the method: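 HepG2, 72 hr cmpd, 10 conc 0.39–200 uM in dup, DMSO 0.5% v/v. MitoTracker Red CMXRos 250 nM 30 min pre-fix; formaldehyde 3.7% fix 30 min RT. HCS imaging, gain/loss fit vs DMSO.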

A short description of assay [19]: APR_HepG2_NuclearSize_72hr: Apredica 72-hour HepG2 Assay for Nuclear Size (AID 2282925). The note with it: high-content imaging, actives raise or lower the signal. The method, boiled down:
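HepG2; cpd 0.39–200 uM, 10 conc, duplicate; 72 h; DMSO 0.5% v/v; fix 3.7% formaldehyde 30 min RT; Triton permeabilization; Hoechst 2 ug/mL; HCS imaging 20x; nuclear diameter; gain/loss fit vs DMSO.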

In assay [20] the target is Retinoic acid receptor alpha (Homo sapiens) (UniProt P10276). Put plainly: ATG_DR5_RAR_CIS: Attagene CIS-FACTORIAL HepG2 Assay for human Retinoic Acid Receptor Alpha (RARE), DR5 submotif (AID 2282934). Conditions: HepG2 Attagene cis-factorial RARE DR5 reporter, mRNA; actives raise or lower the signal. The method, boiled down:
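HepG2, transient cis-reporter transfection, 24 h exposure. mRNA readout: RT-PCR, FAM label, HpaI cut, capillary electrophoresis. DMSO baseline, gain/loss fitting.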

Sequence of Aryl hydrocarbon receptor (Homo sapiens) (P35869 whole entry, looked up): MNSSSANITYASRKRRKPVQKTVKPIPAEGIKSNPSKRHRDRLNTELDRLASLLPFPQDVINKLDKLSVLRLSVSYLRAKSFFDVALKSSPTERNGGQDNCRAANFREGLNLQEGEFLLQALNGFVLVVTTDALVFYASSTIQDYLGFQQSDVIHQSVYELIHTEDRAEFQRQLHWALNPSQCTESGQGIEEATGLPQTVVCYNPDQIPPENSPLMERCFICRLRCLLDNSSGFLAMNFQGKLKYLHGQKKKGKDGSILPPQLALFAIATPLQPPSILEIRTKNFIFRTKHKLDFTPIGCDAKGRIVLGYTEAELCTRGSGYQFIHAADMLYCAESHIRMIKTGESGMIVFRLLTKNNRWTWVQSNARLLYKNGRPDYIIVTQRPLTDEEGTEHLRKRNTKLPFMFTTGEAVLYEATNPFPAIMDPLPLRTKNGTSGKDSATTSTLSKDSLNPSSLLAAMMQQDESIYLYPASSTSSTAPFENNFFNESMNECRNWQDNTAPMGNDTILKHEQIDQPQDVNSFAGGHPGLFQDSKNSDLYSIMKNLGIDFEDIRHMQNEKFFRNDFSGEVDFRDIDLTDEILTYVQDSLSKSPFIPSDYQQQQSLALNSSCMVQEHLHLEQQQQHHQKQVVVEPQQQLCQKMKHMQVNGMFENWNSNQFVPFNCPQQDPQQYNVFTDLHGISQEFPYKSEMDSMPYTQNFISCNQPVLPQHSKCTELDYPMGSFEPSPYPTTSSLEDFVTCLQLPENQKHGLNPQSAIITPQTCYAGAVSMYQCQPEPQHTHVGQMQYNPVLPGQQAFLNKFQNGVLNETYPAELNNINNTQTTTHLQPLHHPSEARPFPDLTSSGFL
Sequence of Retinoic acid receptor alpha (Homo sapiens) (P10276 whole entry, looked up): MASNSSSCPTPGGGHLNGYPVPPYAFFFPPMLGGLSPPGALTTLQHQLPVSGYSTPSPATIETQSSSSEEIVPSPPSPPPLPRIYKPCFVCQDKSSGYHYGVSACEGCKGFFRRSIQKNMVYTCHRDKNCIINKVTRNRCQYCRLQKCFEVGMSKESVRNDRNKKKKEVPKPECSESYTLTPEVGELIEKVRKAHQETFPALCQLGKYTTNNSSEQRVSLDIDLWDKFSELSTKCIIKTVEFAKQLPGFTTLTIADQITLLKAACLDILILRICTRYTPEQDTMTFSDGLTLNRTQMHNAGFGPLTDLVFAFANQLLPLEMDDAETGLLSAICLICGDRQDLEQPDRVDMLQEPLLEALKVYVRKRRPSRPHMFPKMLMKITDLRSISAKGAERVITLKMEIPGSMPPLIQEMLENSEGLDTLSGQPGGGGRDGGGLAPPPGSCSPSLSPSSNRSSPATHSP
Sequence of CCAAT/enhancer-binding protein beta (Homo sapiens) (P17676 whole entry, looked up): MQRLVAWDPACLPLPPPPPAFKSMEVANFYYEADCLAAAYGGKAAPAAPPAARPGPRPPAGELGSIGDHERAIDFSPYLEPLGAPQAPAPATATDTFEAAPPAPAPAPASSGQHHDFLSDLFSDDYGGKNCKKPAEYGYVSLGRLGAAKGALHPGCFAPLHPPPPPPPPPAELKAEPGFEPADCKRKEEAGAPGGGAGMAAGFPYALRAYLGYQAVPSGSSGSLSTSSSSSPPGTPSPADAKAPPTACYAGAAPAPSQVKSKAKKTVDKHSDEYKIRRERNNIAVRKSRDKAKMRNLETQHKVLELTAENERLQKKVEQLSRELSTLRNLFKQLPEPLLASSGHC

For the molecule `CC/C=C\C#N`, the molecule was classed as inactive in [1], in assay [2], in assay [3], in assay [4], in [5] and in assay [6]. The outcome in [7] and in [8] was inactive.
What is called AC50 is the midpoint of the concentration-response curve, whichever way the signal moves. Regarding `C[C@]12CC[C@@H]3c4ccc(O)cc4CC[C@H]3[C@@H]1CC[C@@H]2O`, the half-maximal activity concentration (AC50) was 28.6 µM (active) in assay [9]; 30.7 µM (active) in assay [10]; 32.8 µM (active) in assay [12]; 24.5 µM (active) in assay [14]; 25.6 µM (active) in [17]; 27.7 µM (active) and 62.5 µM (active) in assay [5]. Also, the AC50 in [7] was 65.8 µM (active). Moreover, the result in assay [11], in [13], in assay [15], in assay [16], in [18] and in [19] was inactive. Further, the molecule was called inactive in assay [1], in assay [2], in [4], in [5], in [6] and in assay [7]. The outcome in [8] and in assay [20] was inactive.
In the case of `O=C1CCCCCCCCCCCC(=O)OCCO1`, the molecule was classed as inactive in [1], in assay [2], in assay [3], in assay [4], in [5] and in assay [6]. Also, the outcome in assay [7] and in assay [8] was inactive.
As for `CC/C(=C(\c1ccccc1)c1ccc(OCCN(C)C)cc1)c1ccccc1`, the AC50 in assay [9] was 13.3 µM (active) and 17.4 µM (active); in assay [10] it was 53.9 µM (active) and 59 µM (active); in assay [11], 30.7 µM (active); in [12], 9.78 µM (active) and 3.59 µM (active); in assay [14], 11.6 µM (active) and 19.7 µM (active); in assay [15], 63.4 µM (active) and 100 µM (active). In addition, the AC50 in [16] was 32.1 µM (active); in assay [17], 6.04 µM (active); in assay [18], 152 µM (active); in assay [19], 119 µM (active). For the same molecule, the molecule was classed as inactive in assay [11], in assay [13], in [16], in assay [17], in assay [18] and in [19]. Also, the result in assay [1], in [2], in assay [5], in assay [7], in assay [8] and in assay [20] was inactive.
